{
  "source": "PubChem BioAssay (NCATS)",
  "key": {"[1]": {"molecular_target": "Lysosomal acid glucosylceramidase (Homo sapiens) (UniProt P04062)", "sequence (P04062 whole entry, looked up)": "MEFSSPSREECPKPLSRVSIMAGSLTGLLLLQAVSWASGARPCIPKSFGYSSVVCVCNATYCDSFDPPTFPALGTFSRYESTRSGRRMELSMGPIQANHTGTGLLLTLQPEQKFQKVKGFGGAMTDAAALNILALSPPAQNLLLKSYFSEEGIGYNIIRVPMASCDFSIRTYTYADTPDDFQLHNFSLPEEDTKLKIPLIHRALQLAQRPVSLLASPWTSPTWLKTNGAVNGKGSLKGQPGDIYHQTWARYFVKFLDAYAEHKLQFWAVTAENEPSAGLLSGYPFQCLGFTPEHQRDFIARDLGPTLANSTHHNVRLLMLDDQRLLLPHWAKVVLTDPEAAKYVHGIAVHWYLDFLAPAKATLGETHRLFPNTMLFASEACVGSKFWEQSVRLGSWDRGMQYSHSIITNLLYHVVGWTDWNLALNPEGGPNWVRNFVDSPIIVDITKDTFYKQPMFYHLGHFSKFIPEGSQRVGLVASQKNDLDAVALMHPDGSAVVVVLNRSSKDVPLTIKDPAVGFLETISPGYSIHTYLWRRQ", "test": "Glucocerebrosidase-p2 (AID 348; in the data active = potency below about 10 µM; note: potency is the fitted concentration of half-maximal effect)", "conditions": "purified GBA, blue fluorogenic substrate, 40 min", "how_it_was_run": "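Compounds titrated from 0.6 nM upwards against 0.2 nM enzyme in pH 5.9 citric acid/KH2PO4, taurocholate, tween-20; blue fluorogenic substrate 80 uM, 40 min room temperature, stopped and read Ex 365/Em 440 for AC50.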"}, "[2]": {"test": "AP1 Signaling Pathway (AID 357); note: % is set by controls: 0 for no effect and ±100 for the full control effect", "conditions": "ME-180 AP-1-bla reporter, EGF-induced, beta-lactamase ratio, 5 h; at 7.69 µM (top of the series) unless noted", "how_it_was_run": "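Cells are seeded overnight, exposed to compound titrations and an EC50 level of EGF for 5 hours at 37 °C, then loaded with CCF4 dye for 2.5 hours. Beta-lactamase activity under the AP-1 element is read as a blue/green ratio.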"}, "[3]": {"molecular_target": "Cytochrome P450 1A2 (Homo sapiens) (UniProt P05177)", "sequence (P05177 whole entry, looked up)": "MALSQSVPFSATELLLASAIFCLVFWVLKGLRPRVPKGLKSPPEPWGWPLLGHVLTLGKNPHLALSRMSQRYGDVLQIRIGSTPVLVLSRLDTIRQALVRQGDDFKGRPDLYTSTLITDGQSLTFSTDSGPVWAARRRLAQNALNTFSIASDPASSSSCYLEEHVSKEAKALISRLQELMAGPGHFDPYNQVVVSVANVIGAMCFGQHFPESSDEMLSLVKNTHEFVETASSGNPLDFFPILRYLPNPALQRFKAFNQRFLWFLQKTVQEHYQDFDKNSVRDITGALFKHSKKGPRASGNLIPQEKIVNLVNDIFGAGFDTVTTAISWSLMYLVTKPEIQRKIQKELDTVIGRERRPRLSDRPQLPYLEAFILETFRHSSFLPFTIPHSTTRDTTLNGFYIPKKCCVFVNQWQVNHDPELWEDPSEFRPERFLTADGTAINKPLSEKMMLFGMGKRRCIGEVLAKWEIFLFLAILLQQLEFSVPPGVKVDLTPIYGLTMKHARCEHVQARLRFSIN", "test": "p450-cyp1a2 (AID 410; calls by dose curve; note: potency is the fitted concentration of half-maximal effect)", "conditions": "recombinant CYP1A2, luciferin-ME demethylation, luminescence; series mostly up to 11.4 µM", "how_it_was_run": "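Human CYP1A2 (20nM) demethylated Luciferin-ME at its Km (100uM) in 100mM KPO4. After 10 min compound preincubation, NADPH regeneration ran the reaction 60 min at room temperature. Luciferin was read by luminescence, normalized to 57 uM furafylline.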"}, "[4]": {"test": "NFAT Signaling Pathway (AID 444); note: % is set by controls: 0 for no effect and ±100 for the full control effect", "conditions": "Jurkat NFAT-bla M1, carbachol, beta-lactamase ratio, 5 h; at 7.69 µM (top of the series) unless noted", "how_it_was_run": "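Jurkat cells with NFAT-driven β-lactamase reporter and co-expressed M1 receptor, stimulated with carbachol (final 1 uM, ~EC50), compound titration, 5 h at 37 °C. CCF4 loaded 1 h at RT; 460/530 nm ratio gave %activity and AC50.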"}, "[5]": {"test": "Stat Signaling Pathway (AID 446);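 note: ME-180 cervical cancer cells given 40 pM IL-6 alongside compound; SIE-controlled beta-lactamase reporter measured as 460/530 nm FRET emission ratio; % is set by controls: 0 for no effect and ±100 for the full control effect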", "conditions": "ME-180 SIE beta-lactamase reporter, IL-6 stimulated, 5 h; at 7.69 µM (top of the series) unless noted", "how_it_was_run": "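Screening format detects activators and inhibitors alike: ME-180 SIE-bla cells stimulated at 40 pM IL-6 for 5 hrs with compound, then dual-emission beta-lactamase read at 405 nm excitation.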"}, "[6]": {"molecular_target": "Mitogen-activated protein kinase 10 (Mus musculus) (UniProt Q61831)", "test": "JNK3 AlphaScreen Assay (AID 530);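 note: signal reports phosphorylation of biotinylated GST-cJun 1-79 at Ser73 with 10 µM ATP; % is set by controls: 0 for no effect and ±100 for the full control effect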", "conditions": "JNK3 lysate, c-Jun phosphorylation; series mostly up to 57.1 µM", "how_it_was_run": "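qHTS format: compounds tested as titrations against IL-1beta/TNF-alpha-activated HepG2 lysate JNK3 with biotin-GST-cJun substrate and 10 uM ATP at room temperature. Loss of anti-phospho-cJun AlphaScreen signal indicates inhibition.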"}, "[7]": {"molecular_target": "3',5'-cyclic-AMP phosphodiesterase 4B (Homo sapiens) (UniProt Q07343)", "sequence (Q07343 whole entry, looked up)": "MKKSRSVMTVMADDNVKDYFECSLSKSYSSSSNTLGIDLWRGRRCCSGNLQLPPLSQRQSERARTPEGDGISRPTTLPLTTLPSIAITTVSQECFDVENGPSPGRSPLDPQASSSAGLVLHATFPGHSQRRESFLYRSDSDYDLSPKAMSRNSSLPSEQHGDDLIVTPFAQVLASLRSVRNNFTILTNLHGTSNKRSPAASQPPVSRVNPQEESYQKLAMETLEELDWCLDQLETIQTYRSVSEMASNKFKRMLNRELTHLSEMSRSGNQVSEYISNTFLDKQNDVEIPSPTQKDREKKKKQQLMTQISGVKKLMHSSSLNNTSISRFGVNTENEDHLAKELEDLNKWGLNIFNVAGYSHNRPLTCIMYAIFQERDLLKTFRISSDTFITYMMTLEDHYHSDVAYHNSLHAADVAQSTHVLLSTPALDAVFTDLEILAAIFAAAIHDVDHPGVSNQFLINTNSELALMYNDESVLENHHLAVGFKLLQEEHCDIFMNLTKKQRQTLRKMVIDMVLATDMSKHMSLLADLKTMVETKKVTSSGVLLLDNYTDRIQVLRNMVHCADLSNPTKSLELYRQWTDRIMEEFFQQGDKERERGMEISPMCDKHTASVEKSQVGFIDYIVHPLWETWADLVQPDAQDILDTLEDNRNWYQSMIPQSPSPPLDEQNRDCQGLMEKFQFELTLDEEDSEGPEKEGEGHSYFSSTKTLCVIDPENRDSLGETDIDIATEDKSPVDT", "test": "qHTS Assay for Inhibitors of PDE-IV (AID 607; active = well fitted activation curve with a large enough effect in the main read-out, with a control signal flat, not every such curve was filed as active; note: % of control where 0% means no effect)", "conditions": "HEK293 ACTOne CNG channel cells, membrane potential fluorescence; series mostly up to 22.9 µM", "how_it_was_run": "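The readout is membrane depolarisation from a cAMP-sensing CNG channel, detected with a potential dye at ex 535/em 590. Cells were HEK293-derived (endogenous PDE-IV) at 1000 cells/well, titrated up to 22.9 uM final.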"}, "[8]": {"molecular_target": "Luciferin 4-monooxygenase (Photinus pyralis) (UniProt P08659)", "sequence (P08659 whole entry, looked up)": "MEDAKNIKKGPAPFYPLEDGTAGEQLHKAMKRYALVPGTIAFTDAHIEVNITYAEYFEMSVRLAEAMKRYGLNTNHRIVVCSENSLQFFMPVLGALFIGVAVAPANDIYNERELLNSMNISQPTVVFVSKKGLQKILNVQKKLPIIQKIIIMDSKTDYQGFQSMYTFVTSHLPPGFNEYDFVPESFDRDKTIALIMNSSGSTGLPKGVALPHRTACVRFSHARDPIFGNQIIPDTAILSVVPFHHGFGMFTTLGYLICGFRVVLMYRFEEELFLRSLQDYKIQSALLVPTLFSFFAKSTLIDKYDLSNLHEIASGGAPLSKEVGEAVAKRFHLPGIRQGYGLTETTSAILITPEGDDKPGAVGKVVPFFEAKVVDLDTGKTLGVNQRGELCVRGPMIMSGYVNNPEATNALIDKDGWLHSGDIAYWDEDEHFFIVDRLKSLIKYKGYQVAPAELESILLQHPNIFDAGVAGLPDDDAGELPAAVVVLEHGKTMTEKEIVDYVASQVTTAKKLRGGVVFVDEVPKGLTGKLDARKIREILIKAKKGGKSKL", "test": "Biochemical firefly luciferase enzyme assay for NPC (AID 624030; active = well fitted curve in the direction sought with a large enough effect; an effect the other way counts as inactive or inconclusive;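 note: 0% = DMSO and -100% = full luciferase inhibition by PTC124 control; nearly all actives have a fitted effect of over 70% in size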)", "conditions": "purified P. pyralis luciferase, luminescence, 5 min; series mostly up to 58.6 µM", "how_it_was_run": "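Purified P. pyralis luciferase at 10 nM in 50 mM Tris Acetate (final), luminescence read within 5 minutes of enzyme addition to compounds. Activity normalised to PTC124 versus DMSO; concentration-response curves classed by r2, magnitude and activity.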"}, "[9]": {"molecular_target": "Glucocorticoid receptor (Homo sapiens) (UniProt P04150)", "sequence (P04150 whole entry, looked up, the tested form may be a part)": "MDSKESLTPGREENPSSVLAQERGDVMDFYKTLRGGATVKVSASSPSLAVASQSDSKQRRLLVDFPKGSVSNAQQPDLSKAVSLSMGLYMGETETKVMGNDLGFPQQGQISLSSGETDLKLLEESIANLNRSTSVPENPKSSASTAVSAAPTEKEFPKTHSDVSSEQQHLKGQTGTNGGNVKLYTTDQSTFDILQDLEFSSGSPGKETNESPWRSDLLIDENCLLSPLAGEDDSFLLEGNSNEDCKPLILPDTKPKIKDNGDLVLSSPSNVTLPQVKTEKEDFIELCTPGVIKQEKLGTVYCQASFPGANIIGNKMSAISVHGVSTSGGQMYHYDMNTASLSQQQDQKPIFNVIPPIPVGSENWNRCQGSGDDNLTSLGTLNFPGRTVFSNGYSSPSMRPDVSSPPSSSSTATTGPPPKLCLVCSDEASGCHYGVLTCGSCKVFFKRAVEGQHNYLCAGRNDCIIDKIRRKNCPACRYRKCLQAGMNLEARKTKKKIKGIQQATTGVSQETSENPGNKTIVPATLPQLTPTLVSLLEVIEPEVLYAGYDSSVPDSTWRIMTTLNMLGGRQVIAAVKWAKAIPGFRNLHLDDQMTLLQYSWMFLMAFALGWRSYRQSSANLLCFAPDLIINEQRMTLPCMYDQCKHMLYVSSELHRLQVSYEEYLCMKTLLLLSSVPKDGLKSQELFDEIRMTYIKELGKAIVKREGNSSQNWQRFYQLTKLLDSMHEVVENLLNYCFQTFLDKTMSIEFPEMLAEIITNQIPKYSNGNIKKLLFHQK", "test": "GR-GFP Redistribution (AID 450;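 active = compounds whose dose series gives a full or clear partial fitted curve of increased nuclear translocation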; note: potency is the fitted concentration of half-maximal effect)", "conditions": "U2OS GR-GFP nuclear translocation, laser cytometry, 2 h"}, "[10]": {"molecular_target": "Glucocorticoid receptor (Homo sapiens) (UniProt P04150)", "test": "GR-EFC Redistribution (AID 451; calls by dose curve; note: potency is the fitted concentration of half-maximal effect)", "conditions": "CHO-K1 GR-EFC translocation, beta-gal luminescence, 2 h", "how_it_was_run": "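CHO-K1 cells expressing nuclear EA and GR-ED fragments of b-gal; compounds titrated up to 46 uM final, 2 h at 37 C. GR nuclear translocation read as complemented b-gal luminescence after 1 h RT detection.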"}, "[11]": {"test": "qHTS Assay for Identification of Small Molecule Agonists for Hypoxia Response Element Signaling Pathway (AID 914; active = well fitted activation curve with a large enough effect in the signal ratio, with a control signal flat, not every such curve was filed as active; the % refers to the signal ratio; note: % of control where 0% means no effect)", "conditions": "ME-180 HRE-bla reporter, beta-lactamase ratio, CoCl2, 17 h; active compounds read high", "how_it_was_run": "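HRE-bla ME-180 cells, overnight plating in Opti-MEM with 0.5% dialyzed FBS; cpd titration + EC50 CoCl2, 17 h, 37 degrees Celsius; CCF4 2.5 h RT; 460/530 nm ratio; AC50.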"}, "[12]": {"molecular_target": "Tyrosyl-DNA phosphodiesterase 1 (Homo sapiens) (UniProt Q9NUW8)", "sequence (Q9NUW8 whole entry, looked up)": "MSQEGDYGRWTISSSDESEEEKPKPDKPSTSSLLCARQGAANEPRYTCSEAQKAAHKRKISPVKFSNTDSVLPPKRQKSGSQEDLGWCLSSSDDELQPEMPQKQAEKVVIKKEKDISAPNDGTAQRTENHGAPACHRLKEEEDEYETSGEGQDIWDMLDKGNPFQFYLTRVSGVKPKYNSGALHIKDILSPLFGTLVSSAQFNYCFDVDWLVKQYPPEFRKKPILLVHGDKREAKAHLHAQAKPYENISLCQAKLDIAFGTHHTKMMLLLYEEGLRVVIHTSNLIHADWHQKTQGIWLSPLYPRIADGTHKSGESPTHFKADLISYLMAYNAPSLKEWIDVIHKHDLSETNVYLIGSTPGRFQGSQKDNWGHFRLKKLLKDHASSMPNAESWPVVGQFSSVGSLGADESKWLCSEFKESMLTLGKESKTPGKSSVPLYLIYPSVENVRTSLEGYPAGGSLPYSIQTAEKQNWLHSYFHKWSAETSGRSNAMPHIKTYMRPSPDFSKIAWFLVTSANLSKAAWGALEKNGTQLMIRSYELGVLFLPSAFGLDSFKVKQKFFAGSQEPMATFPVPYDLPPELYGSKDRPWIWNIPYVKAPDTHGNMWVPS", "test": "Confirmation Assay for Inhibitors of Tyrosyl-DNA Phosphodiesterase (TDP1) (AID 489007; active = well fitted curve in the direction sought with a large enough effect; an effect the other way counts as inactive or inconclusive; note: potency is the fitted concentration of half-maximal effect; nearly all actives have a fitted effect of over 40% in size)", "conditions": "recombinant human TDP1 enzymatic activity, dose-response", "how_it_was_run": "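Recombinant E. coli-expressed Tdp1 (1 nM final) was preincubated with compounds 15 min at room temperature, then reacted 5 min with 15 nM 5'-biotin/3'-phosphotyrosine-FITC DNA substrate; cleavage read as loss of AlphaScreen signal (10 ug/ml beads, 10 min).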"}, "[13]": {"molecular_target": "Cytochrome P450 2C19 (Homo sapiens) (UniProt P33261)", "sequence (P33261 whole entry, looked up)": "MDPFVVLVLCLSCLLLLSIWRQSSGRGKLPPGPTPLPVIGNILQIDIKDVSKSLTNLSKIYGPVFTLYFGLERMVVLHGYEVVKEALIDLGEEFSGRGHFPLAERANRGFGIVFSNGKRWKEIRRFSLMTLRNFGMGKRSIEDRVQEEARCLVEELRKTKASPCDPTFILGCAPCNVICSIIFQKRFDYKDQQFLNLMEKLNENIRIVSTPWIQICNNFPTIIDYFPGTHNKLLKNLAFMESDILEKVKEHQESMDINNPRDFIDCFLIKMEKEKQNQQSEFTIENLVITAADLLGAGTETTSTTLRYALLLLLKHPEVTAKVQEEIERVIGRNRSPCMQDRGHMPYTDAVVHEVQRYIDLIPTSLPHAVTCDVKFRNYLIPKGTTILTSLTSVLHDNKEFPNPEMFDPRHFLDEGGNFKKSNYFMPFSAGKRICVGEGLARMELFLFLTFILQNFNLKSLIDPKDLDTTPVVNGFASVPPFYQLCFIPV", "test": "qHTS Assay for Inhibitors and Substrates of Cytochrome P450 2C19 (AID 899; active = well fitted curve in the direction sought with a large enough effect; an effect the other way counts as inactive or inconclusive; note: % is set by controls: 0 for no effect and ±100 for the full control effect; nearly all actives have a fitted effect of over 60% in size)", "conditions": "recombinant CYP2C19, luciferin-H EGE luminescence; series mostly up to 11.4 µM", "how_it_was_run": "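Luminescent read-out of luciferin formed from Luciferin-H EGE (10uM, equal to KM). Enzyme 5nM in 50mM KPO4; compound added, 10 min at 37C, then NADPH regenerating system for 60 min at 37C. Full inhibition defined by 57uM ketoconazole.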"}, "[14]": {"molecular_target": "Cytochrome P450 2D6 (Homo sapiens) (UniProt P10635)", "sequence (P10635 whole entry, looked up)": "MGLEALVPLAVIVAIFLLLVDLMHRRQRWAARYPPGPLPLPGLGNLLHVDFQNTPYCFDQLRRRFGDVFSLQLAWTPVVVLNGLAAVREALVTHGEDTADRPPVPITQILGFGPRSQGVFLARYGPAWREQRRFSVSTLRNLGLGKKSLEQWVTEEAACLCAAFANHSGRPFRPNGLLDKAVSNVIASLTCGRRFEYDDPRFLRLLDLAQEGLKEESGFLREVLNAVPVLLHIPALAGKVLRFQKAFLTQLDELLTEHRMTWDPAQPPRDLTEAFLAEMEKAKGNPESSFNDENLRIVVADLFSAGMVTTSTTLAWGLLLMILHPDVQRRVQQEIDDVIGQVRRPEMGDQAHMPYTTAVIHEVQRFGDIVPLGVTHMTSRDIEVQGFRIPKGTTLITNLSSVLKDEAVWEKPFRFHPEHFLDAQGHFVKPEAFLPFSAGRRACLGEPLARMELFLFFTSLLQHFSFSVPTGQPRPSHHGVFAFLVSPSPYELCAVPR", "test": "qHTS Assay for Inhibitors and Substrates of Cytochrome P450 2D6 (AID 891; active = well fitted curve in the direction sought with a large enough effect; an effect the other way counts as inactive or inconclusive; note: potency is the fitted concentration of half-maximal effect; nearly all actives have a fitted effect of over 60% in size)", "conditions": "recombinant CYP2D6, luciferin-ME EGE luminescence; series mostly up to 11.4 µM", "how_it_was_run": "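Human CYP2D6 (5 nM) with 30 uM Luciferin-ME EGE (at Km) in 100 mM KPO4, compound preincubated 10 min, then NADPH regeneration system for 60 min at room temperature. Luciferin read by luminescence; normalized to 1.43 uM quinidine.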"}},
  "note": "A number with no mark means an inactive call. Records with an inconclusive call do not appear. Activity calls are given as the source filed them. Unless noted, calls come from the whole dose curve; as a rule, active = well fitted curve in either direction with a large enough effect (not every such curve was filed as active); inconclusive = small, poorly fitted or top-dose-only effect, or another doubt; inactive = flat fitted curve, though single readings scatter.",
  "data": [
    {"smiles": "O=c1[nH]cnc2[nH]cc(CN3CCCCC3)c12", "values": [
      {"measurement": "Potency", "setting": "[1]", "value": "> 11.4", "unit": "µM"},
      {"measurement": "activity change, negative = inhibition", "setting": "[2]", "value": 2.74, "unit": "%"},
      {"measurement": "Potency", "setting": "[3]", "value": "inactive"},
      {"measurement": "activity change, negative = inhibition", "setting": "[4]", "value": 3.17, "unit": "%"},
      {"measurement": "activity, negative = inhibition", "setting": "[5]", "value": 0.346, "unit": "%"},
      {"measurement": "activity change, negative = inhibition", "setting": "[6]", "value": "0.447% [at 11.4 µM]"},
      {"measurement": "outcome", "setting": "[7]", "value": "inactive"},
      {"measurement": "outcome", "setting": "[8]", "value": "inactive"}
    ]},
    {"smiles": "O=[N+]([O-])c1cc(-c2ccc([As](=O)(O)O)cc2)ccc1[As](=O)(O)O", "values": [
      {"measurement": "Potency", "setting": "[1]", "value": "> 11.4", "unit": "µM"},
      {"measurement": "activity change, negative = inhibition", "setting": "[2]", "value": 3.12, "unit": "%"},
      {"measurement": "activity change, negative = inhibition", "setting": "[3]", "value": "-10.9% [at 2.29 µM]"},
      {"measurement": "activity, negative = inhibition", "setting": "[5]", "value": 1.81, "unit": "%"},
      {"measurement": "Potency", "setting": "[9]", "value": "> 46", "unit": "µM"},
      {"measurement": "Potency", "setting": "[10]", "value": "> 9.22", "unit": "µM"},
      {"measurement": "activity change, negative = inhibition", "setting": "[6]", "value": "2.81% [at 11.4 µM]"},
      {"measurement": "outcome", "setting": "[7]", "value": "inactive"},
      {"measurement": "activation", "setting": "[11]", "value": 1.51, "unit": "%"},
      {"measurement": "Potency", "setting": "[12]", "value": "89.1 µM (active)"}
    ]},
    {"smiles": "c1cc(C2N3CCCN2CC3)ccn1", "note": "(stereo not drawn)", "values": [
      {"measurement": "Potency", "setting": "[1]", "value": "> 11.4", "unit": "µM"},
      {"measurement": "activity change, negative = inhibition", "setting": "[2]", "value": 2.62, "unit": "%"},
      {"measurement": "Potency", "setting": "[3]", "value": "1.26 µM (active)"},
      {"measurement": "activity, negative = inhibition", "setting": "[5]", "value": 3.03, "unit": "%"},
      {"measurement": "Potency", "setting": "[9]", "value": "> 46", "unit": "µM"},
      {"measurement": "Potency", "setting": "[10]", "value": "> 9.22", "unit": "µM"},
      {"measurement": "activity change, negative = inhibition", "setting": "[6]", "value": "2.87% [at 11.4 µM]"},
      {"measurement": "outcome", "setting": "[7]", "value": "inactive"},
      {"measurement": "Potency", "setting": "[13]", "value": "inactive"}
    ]},
    {"smiles": "O=S(=O)(O)/C(=C\\c1ccccc1)c1ccccc1", "note": "(tested in a mixture with another compound)", "values": [
      {"measurement": "Potency", "setting": "[1]", "value": "> 11.4", "unit": "µM"},
      {"measurement": "activity change, negative = inhibition", "setting": "[2]", "value": 4.77, "unit": "%"},
      {"measurement": "activity change, negative = inhibition", "setting": "[3]", "value": "-29% [at 2.29 µM]"},
      {"measurement": "activity change, negative = inhibition", "setting": "[4]", "value": 11.5, "unit": "%"},
      {"measurement": "activity, negative = inhibition", "setting": "[5]", "value": 7.2, "unit": "%"},
      {"measurement": "activity change, negative = inhibition", "setting": "[6]", "value": "4.57% [at 11.4 µM]"},
      {"measurement": "outcome", "setting": "[7]", "value": "inactive"}
    ]},
    {"smiles": "CC1(C)N=C(N)N=C(N)N1c1cccc(C(=O)Nc2ccc(S(=O)(=O)F)cc2)c1", "values": [
      {"measurement": "Potency", "setting": "[1]", "value": "> 11.4", "unit": "µM"},
      {"measurement": "activity change, negative = inhibition", "setting": "[2]", "value": -0.165, "unit": "%"},
      {"measurement": "Potency", "setting": "[3]", "value": "inactive"},
      {"measurement": "activity, negative = inhibition", "setting": "[5]", "value": 9.13, "unit": "%"},
      {"measurement": "Potency", "setting": "[9]", "value": "> 46", "unit": "µM"},
      {"measurement": "Potency", "setting": "[10]", "value": "> 9.22", "unit": "µM"},
      {"measurement": "activity change, negative = inhibition", "setting": "[6]", "value": "7.01% [at 11.4 µM]"},
      {"measurement": "outcome", "setting": "[7]", "value": "inactive"},
      {"measurement": "Potency", "setting": "[14]", "value": "2 µM (active)"}
    ]}
  ]
}
